The first assay has as its target T1, FLI1 (Homo sapiens, UniProt Q01543 1-452).
T1 sequence: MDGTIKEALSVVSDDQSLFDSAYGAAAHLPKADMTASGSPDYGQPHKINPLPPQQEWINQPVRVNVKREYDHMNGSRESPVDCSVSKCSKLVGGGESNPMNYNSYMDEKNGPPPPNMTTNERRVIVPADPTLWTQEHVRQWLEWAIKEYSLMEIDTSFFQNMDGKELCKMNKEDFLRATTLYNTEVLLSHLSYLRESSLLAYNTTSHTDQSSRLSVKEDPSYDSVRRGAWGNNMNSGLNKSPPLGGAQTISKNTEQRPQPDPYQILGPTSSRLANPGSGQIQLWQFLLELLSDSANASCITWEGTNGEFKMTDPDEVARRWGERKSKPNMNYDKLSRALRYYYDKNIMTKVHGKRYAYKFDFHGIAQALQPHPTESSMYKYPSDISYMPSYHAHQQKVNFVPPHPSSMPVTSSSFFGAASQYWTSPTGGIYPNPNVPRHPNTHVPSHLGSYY
As to the kind of experiment: DAPPL (digital affinity profiling via proximity ligation, sequencing); 10 mM Tris-HCl pH 7.5, 50 mM NaCl, 1 mM DTT, 4% glycerol, room temperature, 30 min; GST-TFs on glutathione beads, 16-mer random dsDNA library, 0.1% formaldehyde crosslink after washing; high values mean tight binding. To be noted: protein: recombinant; tags: N-terminal GST; dsDNA, one strand shown. In outline: (§1)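 Human transcription factors carrying a GST fusion were produced in yeast, bound to glutathione beads, tagged with DNA barcodes and pooled together with a tag-only sample. Each pool was held with 200 nmole of a random double-stranded 16-mer DNA library in Tris/NaCl/DTT/glycerol buffer for 30 min at room temperature, then washed, crosslinked in 0.1% formaldehyde, proximity-ligated with BsaI/T4 ligase (1 h, 37 °C), PCR-amplified and sequenced on an Illumina NextSeq500. Binding signal is the read frequency of each hexamer for a given factor divided by its frequency in the tag-only sample.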
As to TTTGTG, the binding signal was 1.31 fold enrichment (6-mer frequency, TF over GST control).

For the sequence AATTCA, the binding signal was 1.29 fold enrichment (6-mer frequency, TF over GST control).

Turning to TTGCTC, the binding signal was 1.35 fold enrichment (6-mer frequency, TF over GST control).

For CTAAAC, the binding signal was 1.24 fold enrichment (6-mer frequency, TF over GST control).

TAGGCT: the binding signal was 1.22 fold enrichment (6-mer frequency, TF over GST control).

For CCTCTG, the binding signal was 1.57 fold enrichment (6-mer frequency, TF over GST control).

As for TGTCTA, the binding signal was 1.2 fold enrichment (6-mer frequency, TF over GST control).

Regarding TTCACC, the binding signal is 1.35 fold enrichment (6-mer frequency, TF over GST control).

For the sequence ATCTAC, the binding signal was 1.2 fold enrichment (6-mer frequency, TF over GST control).

On to CACTAT, for which the binding signal is 1.23 fold enrichment (6-mer frequency, TF over GST control).

For the sequence TAATCC, the binding signal was 1.29 fold enrichment (6-mer frequency, TF over GST control).

Take AAAGAT: the binding signal is 1.18 fold enrichment (6-mer frequency, TF over GST control).

With CGTCTT, the binding signal is 1.46 fold enrichment (6-mer frequency, TF over GST control).

With ACTGAA, the binding signal was 1.07 fold enrichment (6-mer frequency, TF over GST control).

With CTCCGC, the binding signal is 1.51 fold enrichment (6-mer frequency, TF over GST control).

For the sequence CAACTC, the binding signal was 1.37 fold enrichment (6-mer frequency, TF over GST control).

TACAAT: the binding signal is 1.29 fold enrichment (6-mer frequency, TF over GST control).

CCATCT: the binding signal is 1.3 fold enrichment (6-mer frequency, TF over GST control).

For the sequence TCCCCG, the binding signal is 1.15 fold enrichment (6-mer frequency, TF over GST control).

Turning to ACTCTA, the binding signal is 1.42 fold enrichment (6-mer frequency, TF over GST control).

Regarding CCCTCC, the binding signal was 1.37 fold enrichment (6-mer frequency, TF over GST control).

ATATTC: the binding signal is 1.24 fold enrichment (6-mer frequency, TF over GST control).

Turning to CGCTTA, the binding signal is 1.32 fold enrichment (6-mer frequency, TF over GST control).

Regarding ACGTTA, the binding signal was 1.11 fold enrichment (6-mer frequency, TF over GST control).

As to GCCTTT, the binding signal was 1.33 fold enrichment (6-mer frequency, TF over GST control).

As to TTCGAG, the binding signal was 1.18 fold enrichment (6-mer frequency, TF over GST control).

On to CTGAGC, for which the binding signal is 1.08 fold enrichment (6-mer frequency, TF over GST control).

In the case of AATTCT, the binding signal was 1.4 fold enrichment (6-mer frequency, TF over GST control).

On to CCTGAA, for which the binding signal was 1.35 fold enrichment (6-mer frequency, TF over GST control).

TAACTT: the binding signal is 1.41 fold enrichment (6-mer frequency, TF over GST control).

For CTCATC, the binding signal is 1.5 fold enrichment (6-mer frequency, TF over GST control).

Consider TCTCAT, for which the binding signal was 1.3 fold enrichment (6-mer frequency, TF over GST control).

Regarding TGATGA, the binding signal was 1.38 fold enrichment (6-mer frequency, TF over GST control).

For TTAAAT, the binding signal is 1.17 fold enrichment (6-mer frequency, TF over GST control).

TTTCAA: the binding signal is 1.24 fold enrichment (6-mer frequency, TF over GST control).

For the sequence ATATGG, the binding signal is 1.13 fold enrichment (6-mer frequency, TF over GST control).

Turning to ACTTGG, the binding signal is 1.34 fold enrichment (6-mer frequency, TF over GST control).

On to CACATT, for which the binding signal was 1.3 fold enrichment (6-mer frequency, TF over GST control).

Regarding TCCTGA, the binding signal is 1.43 fold enrichment (6-mer frequency, TF over GST control).

For another assay, the target named is T2, ELK1 (Homo sapiens, UniProt P19419 1-428).
T2 sequence: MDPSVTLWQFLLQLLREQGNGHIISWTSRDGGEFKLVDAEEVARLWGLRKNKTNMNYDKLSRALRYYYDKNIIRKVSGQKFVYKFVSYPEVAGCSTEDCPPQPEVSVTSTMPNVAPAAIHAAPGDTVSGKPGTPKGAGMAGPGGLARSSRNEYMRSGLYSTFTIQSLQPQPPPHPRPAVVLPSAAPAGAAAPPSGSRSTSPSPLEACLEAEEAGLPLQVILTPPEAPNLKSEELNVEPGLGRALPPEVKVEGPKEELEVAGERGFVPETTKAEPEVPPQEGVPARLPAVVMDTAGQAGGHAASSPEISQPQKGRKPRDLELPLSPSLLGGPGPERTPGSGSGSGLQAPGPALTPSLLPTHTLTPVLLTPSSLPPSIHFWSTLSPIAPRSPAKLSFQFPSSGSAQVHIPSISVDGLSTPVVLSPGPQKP
Described as above. As to conditions: protein: recombinant; tags: N-terminal GST; dsDNA, one strand shown. In outline: as §1
As to TTTGTG, the binding signal is 1.2 fold enrichment (6-mer frequency, TF over GST control).

Consider AATTCA, for which the binding signal is 1.23 fold enrichment (6-mer frequency, TF over GST control).

As to TTGCTC, the binding signal was 1.4 fold enrichment (6-mer frequency, TF over GST control).

On to CTAAAC, for which the binding signal is 1.18 fold enrichment (6-mer frequency, TF over GST control).

For TAGGCT, the binding signal was 1.18 fold enrichment (6-mer frequency, TF over GST control).

CCTCTG: the binding signal is 1.75 fold enrichment (6-mer frequency, TF over GST control).

On to TGTCTA, for which the binding signal is 1.15 fold enrichment (6-mer frequency, TF over GST control).

Take TTCACC: the binding signal was 1.39 fold enrichment (6-mer frequency, TF over GST control).

In the case of ATCTAC, the binding signal is 1.38 fold enrichment (6-mer frequency, TF over GST control).

Consider CACTAT, for which the binding signal is 1.18 fold enrichment (6-mer frequency, TF over GST control).

As to TAATCC, the binding signal was 1.26 fold enrichment (6-mer frequency, TF over GST control).

AAAGAT: the binding signal is 1.21 fold enrichment (6-mer frequency, TF over GST control).

With CGTCTT, the binding signal is 1.43 fold enrichment (6-mer frequency, TF over GST control).

Take ACTGAA: the binding signal is 1.27 fold enrichment (6-mer frequency, TF over GST control).

Turning to CTCCGC, the binding signal was 1.63 fold enrichment (6-mer frequency, TF over GST control).

Consider CAACTC, for which the binding signal was 1.23 fold enrichment (6-mer frequency, TF over GST control).

As for TACAAT, the binding signal was 1.28 fold enrichment (6-mer frequency, TF over GST control).

Turning to CCATCT, the binding signal is 1.44 fold enrichment (6-mer frequency, TF over GST control).

For the sequence TCCCCG, the binding signal is 1.22 fold enrichment (6-mer frequency, TF over GST control).

For the origin of these results see article PMC7862700, “An all-to-all approach to the identification of sequence-specific readers for epigenetic DNA modifications on cytosine”.
